Experimental findings from the antibiotic and cytotoxicity screens of Wong et al. (2023) are described below.

SMILES strings stand for the structures. Out of some 39,000 compounds screened, about 1,500 (3.8%) were called active. This excerpt belongs to a sample that is enriched for actives.

The subject of the assay is HSkMC (human skeletal muscle cells). The assay is described as follows: cytotoxicity call (relative viability < 0.9). Conditions: 10 µM.
For `CC(C)(C)[S@@](=O)N1Cc2cc(C(=O)NCc3ccc4c(c3)OCO4)nc(CCNS(=O)(=O)c3ccccc3)c2[C@H]1CCO`, the cytotoxicity call was “inactive”.
In the case of `c1nc(N2CCOCC2)nc(N2CCOCC2)n1` it was “inactive”; in that of `C[C@@H]1CN([C@@H](C)CO)C(=O)c2cc(C#CC3(O)CCCC3)cnc2O[C@@H]1CN(C)C(=O)CN(C)C`, “inactive”; in that of `C[C@H]1CN([C@@H](C)CO)C(=O)Cc2cc(NC(=O)Nc3ccc(F)cc3)ccc2O[C@@H]1CN(C)Cc1ccc(Oc2ccccc2)cc1`, “inactive”.
In the case of `O=C(C[C@@H]1CC[C@@H]2[C@H](COC[C@H](O)CN2S(=O)(=O)c2ccccc2)O1)N[C@@H]1CCN(Cc2ccccc2)C1` it was “inactive”; in that of `C[C@@H]1CN([C@H](C)CO)C(=O)c2cccc(NC(=O)Nc3ccc(C(F)(F)F)cc3)c2O[C@@H]1CN(C)Cc1ccc(C(F)(F)F)cc1`, “active”; in that of `C[C@@H]1CCCCO[C@@H](CN(C)CC2CCCCC2)[C@H](C)CN([C@H](C)CO)C(=O)c2cc(NC(=O)Nc3ccc(F)cc3)ccc2O1`, “inactive”.
The same measure for `O=C(CCc1cn(CC(=O)N2CCC3(CC2)C(=O)NCN3c2ccccc2)nn1)NO`: “inactive”; for `Cc1ccc(S(=O)(=O)Nc2ccc3c(c2)CC(=O)N([C@H](C)CO)C[C@H](C)[C@H](CN(C)Cc2ccc(-c4ccccc4)cc2)O3)cc1`: “inactive”; for `O=C(N[C@H](c1ccc2ccccc2n1)c1cccs1)C1CCN(Cc2cccc(C(F)(F)F)c2)CC1`: “inactive”.
Turning to `C[C@@H]1CN([C@H](C)CO)C(=O)c2cc(NS(=O)(=O)c3cn(C)cn3)ccc2O[C@@H]1CN(C)C(=O)Nc1ccc2c(c1)OCO2`, the cytotoxicity call was “inactive”.
Consider `C[C@@H]1CN([C@H](C)CO)C(=O)c2cc(NC(=O)CCC(F)(F)F)ccc2O[C@@H](C)CCCCO[C@@H]1CN(C)Cc1ccc(Cl)c(Cl)c1`, for which the cytotoxicity call is “active”.
The same measure for `CCCCCOc1ccc(-c2cc(-c3ccc(C(=O)N[C@H]4C[C@@H](O)[C@@H](O)NC(=O)[C@H]5[C@@H](O)[C@@H](C)CN5C(=O)[C@H]([C@@H](O)CC(N)=O)NC(=O)[C@H]([C@@H](O)[C@@H](O)c5ccc(O)c(OS(=O)(=O)O)c5)NC(=O)[C@H]5C[C@@H](O)CN5C(=O)[C@H]([C@@H](C)O)NC4=O)cc3)no2)cc1`: “inactive”; for `O=C(C[C@H]1CC[C@H](NS(=O)(=O)c2ccccc2)[C@H](CO)O1)NCc1ccncn1`: “inactive”; for `COc1ccc(CN(C)C[C@@H]2OCCCC[C@@H](C)Oc3ccc(NC(=O)c4ccccc4)cc3C(=O)N([C@@H](C)CO)C[C@@H]2C)cc1`: “inactive”.
For `COc1ccc(NC(=O)Nc2ccc3c(c2)CC(=O)N([C@H](C)CO)C[C@@H](C)[C@H](CN(C)Cc2ccc(Cl)c(Cl)c2)O3)cc1`, the cytotoxicity call was “inactive”.
The same measure for `C[C@@H]1CN([C@@H](C)CO)C(=O)c2cc(NC(=O)CCCN(C)C)ccc2O[C@@H](C)CCCCO[C@@H]1CN(C)CC1CCCCC1`: “inactive”.
In the case of `C[C@@H]1CN([C@@H](C)CO)C(=O)c2cc(NS(=O)(=O)c3ccc(F)cc3)ccc2O[C@@H](C)CCCCO[C@@H]1CN(C)Cc1ccc(C(F)(F)F)cc1` it was “inactive”; in that of `O=C1CN(S(=O)(=O)Cc2ccccc2)C[C@@H]2[C@@H](c3ccc(C#Cc4ccc(F)cc4)cc3)[C@@H](CO)N12`, “active”; in that of `CCCCn1c(SCC(N)=O)nc2c1c(=O)n(C)c(=O)n2C`, “inactive”.
On to `C[C@@H]1CN([C@@H](C)CO)C(=O)c2cc(NC(=O)CCCN(C)C)ccc2O[C@H]1CN(C)Cc1ccc2c(c1)OCO2`, for which the cytotoxicity call is “inactive”.
The same measure for `COc1ccc(NC(=O)Nc2ccc3c(c2)C(=O)N([C@H](C)CO)C[C@H](C)[C@H](CN(C)S(=O)(=O)c2cn(C)cn2)O3)cc1`: “inactive”.
In the case of `COc1ccc(-c2ccccn2)cc1` it was “inactive”.
Take `C[C@@H]1CN([C@H](C)CO)C(=O)c2cc(NC(=O)Nc3ccc(C(F)(F)F)cc3)ccc2O[C@@H](C)CCCCO[C@H]1CN(C)C(=O)Nc1ccc(F)cc1`: the cytotoxicity call is “inactive”.
The same measure for `C[C@@H]1CCCCO[C@@H](CN(C)C(=O)Cc2ccccc2)[C@@H](C)CN([C@@H](C)CO)C(=O)c2cc(NC(=O)Nc3ccc(C(F)(F)F)cc3)ccc2O1`: “inactive”.
In the case of `O=C(C[C@@H]1C[C@@H]2c3cc(NC(=O)Nc4ccc(C(F)(F)F)cc4)ccc3O[C@@H]2[C@@H](CO)O1)NCCc1ccccc1` it was “inactive”.
In the case of `COc1cccc(S(=O)(=O)N(C)C[C@@H]2Oc3ncc(C#CC(C)C)cc3C(=O)N([C@@H](C)CO)C[C@@H]2C)c1` it was “inactive”.
Regarding `C[C@@H]1CN([C@@H](C)CO)C(=O)Cc2cc(NC(=O)Nc3ccc(C(F)(F)F)cc3)ccc2O[C@H]1CN(C)C(=O)Nc1ccc(F)cc1`, the cytotoxicity call is “inactive”.
In the case of `Cc1coc(C)c1C(=O)O[C@@H]1O[C@@H](C)[C@H](O)[C@@H](O)[C@H]1O` it was “active”.
In the case of `CC(C)(Sc1cc(C(C)(C)C)c(O)c(C(C)(C)C)c1)Sc1cc(C(C)(C)C)c(OC(=O)CCC(=O)O)c(C(C)(C)C)c1` it was “active”.
In the case of `O=C(C[C@@H]1C=C[C@@H](NC(=O)c2cccc(F)c2)[C@H](CO)O1)NCCN1CCCC1` it was “inactive”; in that of `C=CC(=O)N[C@H]1CCCN(CC)C1`, “inactive”.
Take `C[C@@H]1CN([C@@H](C)CO)C(=O)Cc2cc(NC(=O)CCC(F)(F)F)ccc2O[C@H]1CN(C)S(=O)(=O)c1ccccc1`: the cytotoxicity call is “inactive”.
In the case of `C[C@@H]1CN([C@@H](C)CO)S(=O)(=O)c2ccc(C#CC3CCCC3)cc2O[C@H]1CN(C)C(=O)Cc1ccncc1` it was “inactive”; in that of `COc1ccc2c3c([nH]c2c1)[C@H](CO)N(C[C@]13CN(CCc2ccccc2)C1)C(=O)CN1CCOCC1`, “inactive”; in that of `CCOC(=O)[C@@](C)(N)Cc1ccc(O)c(O)c1`, “active”.
`Cc1cn(-c2cc(NC(=O)c3ccc(C)c(Nc4nccc(-c5cccnc5)n4)c3)cc(C(F)(F)F)c2)cn1`: the cytotoxicity call is “active”.
In the case of `C[C@H]1CN([C@@H](C)CO)C(=O)c2cccc(NC(=O)Nc3ccccc3)c2O[C@H]1CN(C)C(=O)Nc1cccc2ccccc12` it was “inactive”.
Turning to `C[C@@H]1CN([C@@H](C)CO)C(=O)c2cccc(NC(=O)c3nc4ccccc4s3)c2O[C@H]1CN(C)C(=O)Nc1ccc(C(F)(F)F)cc1`, the cytotoxicity call is “inactive”.
In the case of `C[C@@H]1CN([C@H](C)CO)C(=O)c2cc(NC(=O)Nc3ccc(C(F)(F)F)cc3)ccc2O[C@@H]1CN(C)CC1CCCCC1` it was “active”; in that of `COc1ccc(NC(=O)N(C)C[C@H]2OCCCC[C@@H](C)Oc3ccc(NC(=O)Nc4ccc5c(c4)OCO5)cc3C(=O)N([C@@H](C)CO)C[C@H]2C)cc1`, “inactive”; in that of `Cc1ccc(CSc2nnc(CCN)o2)cc1`, “inactive”.
In the case of `C[C@H]1CCCCO[C@H](CN(C)Cc2ccc(C(F)(F)F)cc2)[C@@H](C)CN([C@@H](C)CO)C(=O)c2cc(NS(=O)(=O)c3ccc(Cl)cc3)ccc2O1` it was “active”.
